The panel holds about 83,000 compounds, 20% with a hit somewhere; the sample as a whole holds those more often.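 Treatment: one concentration, 48 hours, 96-well format. Scoring: percent growth, with anything below 10 considered active.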 Activity calls are given as the source filed them.
Experiments:
Experiment in all cases: NCI-60 one-dose screen, 48 h (100 = growth as untreated, 0 = no growth, -100 = all killed)
Settings in all cases: 10 µM unless noted
NCI-H23 lung = system: NCI-H23 lung
NCI-H226 lung = system: NCI-H226 lung
NCI-H322M lung = system: NCI-H322M lung
HOP-62 NSCLC = system: HOP-62 NSCLC
NCI-H460 lung = system: NCI-H460 lung
HOP-92 NSCLC = system: HOP-92 NSCLC
NCI-H522 lung = system: NCI-H522 lung
A549/ATCC NSCLC = system: A549/ATCC NSCLC
786-0 renal = system: 786-0 renal
COLO 205 colon = system: COLO 205 colon
DU-145 prostate = system: DU-145 prostate
K-562 leukemia = system: K-562 leukemia
MALME-3M melanoma = system: MALME-3M melanoma
MDA-MB-231 breast = system: MDA-MB-231 breast
RXF 393 renal = system: RXF 393 renal
SF-268 CNS = system: SF-268 CNS
SF-295 CNS = system: SF-295 CNS
SF-539 CNS = system: SF-539 CNS
UACC-257 melanoma = system: UACC-257 melanoma
M14 melanoma = system: M14 melanoma

Measured: growth

Cc1ccc(CNc2ccc(Cl)cc2NCc2ccc(C)c(O)c2)cc1O
active: NCI-H23 lung 3.7% | NCI-H460 lung 2.22% | HOP-92 NSCLC -11% | MALME-3M melanoma -3.38% | MDA-MB-231 breast -52.2%
inactive: NCI-H226 lung 85.7% | NCI-H322M lung 17.6% | HOP-62 NSCLC 40.5% | NCI-H522 lung 12.5% | A549/ATCC NSCLC 21% | 786-0 renal 23% | COLO 205 colon 90.2% | DU-145 prostate 23.4% | K-562 leukemia 12.3% | RXF 393 renal 21.2% | SF-268 CNS 28.3% | SF-295 CNS 74.2% | SF-539 CNS 25.8% | UACC-257 melanoma 46.2% | M14 melanoma 25.3%

COc1cc(-n2cc(-c3cc(O)c(C/C=C(\C)CCC=C(C)C)c(O)c3)nn2)cc2c1O[C@]1(C)CC[C@@H](O)C(C)(C)[C@H]1C2
inactive: NCI-H23 lung 26.2% | NCI-H226 lung 52.7% | NCI-H322M lung 35.4% | NCI-H460 lung 10.4% | A549/ATCC NSCLC 10.3% | COLO 205 colon 12.5% | DU-145 prostate 30.6% | SF-268 CNS 20.9% | UACC-257 melanoma 27.4%
active: HOP-62 NSCLC -15.1% | HOP-92 NSCLC -6.06% | NCI-H522 lung -26.6% | 786-0 renal 6.92% | K-562 leukemia 3.36% | MALME-3M melanoma -0.848% | MDA-MB-231 breast -30.7% | RXF 393 renal -60.6% | SF-295 CNS -53% | SF-539 CNS -40.4% | M14 melanoma -17.5%

CCCNC(=O)Oc1ccc(/C(=C(/C)Cc2ccc(OC)cc2)c2ccc(OCCCN(C)C)cc2)cc1
inactive: NCI-H23 lung 82.4% | NCI-H226 lung 94.7% | NCI-H322M lung 88.3% | HOP-62 NSCLC 101% | NCI-H460 lung 73.3% | HOP-92 NSCLC 51.7% | NCI-H522 lung 78.5% | A549/ATCC NSCLC 77.6% | 786-0 renal 92% | COLO 205 colon 71.6% | DU-145 prostate 94.9% | K-562 leukemia 15.3% | MALME-3M melanoma 82.9% | MDA-MB-231 breast 89.9% | RXF 393 renal 74.7% | SF-268 CNS 84% | SF-295 CNS 88.2% | SF-539 CNS 97.8% | UACC-257 melanoma 99.2% | M14 melanoma 71.8%

COc1ccc(-c2cc(-c3ccc(Cl)cc3)c(C#N)c(=O)n2CCCCC(=O)Nc2ccccc2N)cc1
active: HOP-92 NSCLC -3.51% | SF-295 CNS -14.5% | M14 melanoma -7.3%
inactive: NCI-H23 lung 63.4% | NCI-H226 lung 55.3% | NCI-H322M lung 63.8% | HOP-62 NSCLC 64.1% | NCI-H460 lung 37.6% | NCI-H522 lung 48.6% | A549/ATCC NSCLC 43.8% | 786-0 renal 68.8% | COLO 205 colon 20.2% | DU-145 prostate 59.9% | K-562 leukemia 24.8% | MALME-3M melanoma 59.3% | MDA-MB-231 breast 39.3% | RXF 393 renal 14.2% | SF-268 CNS 65.5% | SF-539 CNS 73.9% | UACC-257 melanoma 44.7%

CC(C)(C)c1cc(-c2nc3ccc(N4CCN(S(C)(=O)=O)CC4)cc3[nH]2)cc(C(C)(C)C)c1O
inactive: NCI-H23 lung 96.2% | NCI-H226 lung 91.9% | NCI-H322M lung 100% | HOP-62 NSCLC 76.7% | NCI-H460 lung 90.6% | HOP-92 NSCLC 85.6% | NCI-H522 lung 78.1% | A549/ATCC NSCLC 83.4% | 786-0 renal 101% | COLO 205 colon 101% | DU-145 prostate 99.1% | K-562 leukemia 78.4% | MALME-3M melanoma 82.4% | MDA-MB-231 breast 104% | RXF 393 renal 92.6% | SF-268 CNS 93.1% | SF-295 CNS 91.1% | SF-539 CNS 86.5% | UACC-257 melanoma 98.9% | M14 melanoma 98.3%

Cc1c(-n2nnc(-c3nc4ccccc4s3)c2N)c(=O)n(-c2ccccc2)n1C
inactive: NCI-H23 lung 93.3% | NCI-H226 lung 91.4% | NCI-H322M lung 100% | HOP-62 NSCLC 103% | NCI-H460 lung 103% | HOP-92 NSCLC 104% | NCI-H522 lung 90.6% | A549/ATCC NSCLC 105% | 786-0 renal 107% | COLO 205 colon 104% | DU-145 prostate 115% | K-562 leukemia 102% | MALME-3M melanoma 97.6% | MDA-MB-231 breast 113% | RXF 393 renal 121% | SF-268 CNS 99.8% | SF-295 CNS 103% | SF-539 CNS 92.2% | UACC-257 melanoma 102% | M14 melanoma 110%

CC(=O)Nc1nc2ccc(NS(=O)(=O)c3cccc4c(N(C)C)cccc34)cc2[nH]1
inactive: NCI-H23 lung 70.5% | NCI-H226 lung 68.7% | NCI-H322M lung 82.2% | HOP-62 NSCLC 69.3% | NCI-H460 lung 68% | HOP-92 NSCLC 72.2% | NCI-H522 lung 43.3% | A549/ATCC NSCLC 68% | 786-0 renal 79.7% | COLO 205 colon 65.9% | DU-145 prostate 87.8% | K-562 leukemia 20.6% | MALME-3M melanoma 52.3% | MDA-MB-231 breast 63.5% | RXF 393 renal 53.8% | SF-268 CNS 65.6% | SF-295 CNS 37.3% | SF-539 CNS 57.9% | UACC-257 melanoma 61.9% | M14 melanoma 35.9%

c1ccc(CNc2c3ccccc3nc3ccccc23)cc1
inactive: NCI-H23 lung 41.2% | NCI-H226 lung 51.7% | NCI-H322M lung 46.3% | HOP-62 NSCLC 46% | NCI-H460 lung 10.3% | HOP-92 NSCLC 25.9% | NCI-H522 lung 56.8% | A549/ATCC NSCLC 28.5% | 786-0 renal 34.3% | DU-145 prostate 48.6% | K-562 leukemia 12.3% | MALME-3M melanoma 37.4% | MDA-MB-231 breast 57.9% | RXF 393 renal 41.9% | SF-268 CNS 62.6% | SF-295 CNS 37.6% | SF-539 CNS 24% | UACC-257 melanoma 52.7% | M14 melanoma 32.3%
active: COLO 205 colon 7.29%

N#Cc1cccc(F)c1
inactive: NCI-H23 lung 106% | NCI-H226 lung 109% | NCI-H322M lung 115% | HOP-62 NSCLC 110% | NCI-H460 lung 118% | HOP-92 NSCLC 113% | NCI-H522 lung 102% | A549/ATCC NSCLC 109% | 786-0 renal 101% | COLO 205 colon 114% | DU-145 prostate 125% | K-562 leukemia 94.4% | MALME-3M melanoma 110% | MDA-MB-231 breast 101% | RXF 393 renal 114% | SF-268 CNS 110% | SF-295 CNS 109% | SF-539 CNS 88.9% | UACC-257 melanoma 110% | M14 melanoma 102%

C/C(=C(/c1ccc(Cl)cc1)c1ccc(OCCN2CCCC2)cc1)c1ccc(Cl)cc1
inactive: NCI-H23 lung 80.3% | NCI-H226 lung 107% | NCI-H322M lung 92.9% | HOP-62 NSCLC 104% | NCI-H460 lung 70.6% | HOP-92 NSCLC 69.5% | NCI-H522 lung 88.8% | A549/ATCC NSCLC 63.4% | 786-0 renal 82.7% | COLO 205 colon 48.5% | DU-145 prostate 98.1% | K-562 leukemia 20.3% | MALME-3M melanoma 81.5% | MDA-MB-231 breast 94% | RXF 393 renal 72% | SF-268 CNS 91.5% | SF-295 CNS 100% | SF-539 CNS 91.8% | UACC-257 melanoma 98.6% | M14 melanoma 75.8%

COc1ccc(NC(=O)c2sc3nc(C)c(C(=O)/C=C/c4cccc(OC)c4)cc3c2N)cc1
active: NCI-H460 lung -7.38% | RXF 393 renal -11.4%
inactive: NCI-H23 lung 54.6% | NCI-H226 lung 71.8% | NCI-H322M lung 18% | HOP-62 NSCLC 61.8% | HOP-92 NSCLC 90.9% | NCI-H522 lung 39.2% | A549/ATCC NSCLC 13.2% | 786-0 renal 10.9% | COLO 205 colon 45.9% | DU-145 prostate 21.9% | K-562 leukemia 12.7% | MALME-3M melanoma 94.1% | MDA-MB-231 breast 53.2% | SF-268 CNS 34.4% | SF-295 CNS 26.9% | SF-539 CNS 71.2% | UACC-257 melanoma 87.9% | M14 melanoma 70.3%

O=c1oc2c(cnc3ccccc32)cc1-c1ccsc1
inactive: NCI-H23 lung 99.8% | NCI-H226 lung 97.8% | NCI-H322M lung 110% | HOP-62 NSCLC 92.3% | NCI-H460 lung 99.9% | HOP-92 NSCLC 82.4% | NCI-H522 lung 97.4% | A549/ATCC NSCLC 105% | 786-0 renal 97.1% | COLO 205 colon 112% | DU-145 prostate 104% | K-562 leukemia 92.8% | MALME-3M melanoma 101% | MDA-MB-231 breast 101% | RXF 393 renal 105% | SF-268 CNS 94.6% | SF-295 CNS 103% | SF-539 CNS 93.4% | UACC-257 melanoma 101% | M14 melanoma 101%

O=C1N[C@@H]2NC(=[N+]3CCOCC3)N[C@@H]2N1
inactive: NCI-H23 lung 103% | NCI-H226 lung 94.8% | NCI-H322M lung 96.3% | HOP-62 NSCLC 103% | NCI-H460 lung 104% | HOP-92 NSCLC 120% | NCI-H522 lung 92.9% | A549/ATCC NSCLC 101% | 786-0 renal 98.8% | COLO 205 colon 115% | DU-145 prostate 114% | K-562 leukemia 98.6% | MALME-3M melanoma 92.9% | MDA-MB-231 breast 103% | RXF 393 renal 116% | SF-268 CNS 100% | SF-295 CNS 99.9% | SF-539 CNS 98.2% | UACC-257 melanoma 109% | M14 melanoma 102%

Cc1nnc(NC(=O)c2nc(S(=O)(=O)Cc3ccc(F)cc3)ncc2Cl)s1
active: HOP-92 NSCLC -85.7% | NCI-H522 lung -67.3% | COLO 205 colon -18.8% | K-562 leukemia -23.8% | MALME-3M melanoma -12.9%
inactive: NCI-H23 lung 90.5% | NCI-H226 lung 98.7% | NCI-H322M lung 93.8% | HOP-62 NSCLC 86.1% | NCI-H460 lung 105% | A549/ATCC NSCLC 79.3% | 786-0 renal 48.3% | DU-145 prostate 88.2% | MDA-MB-231 breast 66% | RXF 393 renal 87.3% | SF-268 CNS 90.5% | SF-295 CNS 99.5% | SF-539 CNS 83.8% | UACC-257 melanoma 40.6% | M14 melanoma 83.8%

CN1CCN(C(=O)c2ccc(NC(=O)Nc3ccc(-c4nc(N5CCOCC5)c5cccn5n4)cc3)cc2)CC1
inactive: NCI-H23 lung 15.4% | NCI-H522 lung 12.4% | K-562 leukemia 15.3%
active: NCI-H226 lung -6.51% | NCI-H322M lung -12% | HOP-62 NSCLC -13.5% | NCI-H460 lung 7.17% | HOP-92 NSCLC -28.6% | A549/ATCC NSCLC 1.15% | 786-0 renal -20.1% | COLO 205 colon -11.4% | DU-145 prostate 7.11% | MALME-3M melanoma -37% | MDA-MB-231 breast 2.25% | RXF 393 renal -39.5% | SF-268 CNS 4.85% | SF-295 CNS -43.6% | SF-539 CNS -40.1% | UACC-257 melanoma -21.3% | M14 melanoma -22%
